# SMN2 splice up – enhancers of SMN2 splice variant expression | hit rate 2.8% among 210,000 | HEK293 SMN2-luciferase splicing reporter, luminescence, 30-36 h | Potency, µM (doses to about 46.1 µM), inactives show top-dose activity change, positive = activation, usual class: activators; further: % of control where 0% means no effect; nearly all actives have a fitted effect of over 55% in size
#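 HEK293 cells carry an SMN2 minigene-luciferase reporter in which exon 7 inclusion puts luciferase in frame. Cells were seeded at 2000 cells/well, attached for 10-12 hours, then exposed to compounds for 30-36 hours at 37C before ONE-Glo luminescence.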
# ELG1 DNA repair – ELG1-dependent DNA repair inhibition | HEK293T ELG1-luciferase reporter, luminescence, 16 h; DNA damage induced by 5-fluorouridine | Potency, µM (highest dose often 46.1 µM), for inactives: top-dose activity change, negative = inhibition, hits mostly inhibitors | hit rate 2.3% among 330,000; further: on the % scale 0 is the no-effect control and ±100 the full control effect; nearly all actives have a fitted effect of over 55% in size
#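 Quantitative HTS, concentration-response format. 2,000 cells/well co-treated with 5-fluorouridine and compound, 16 hr in 5% CO2 at 37 °C; ONE-Glo luminescence read after 30 min.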
# NPC1 promoter act – NPC1 promoter activation; Huh7 NPC1 promoter luciferase reporter, 24 h; hit rate 2.4% among 320,000; Potency, µM (titrated, usually from 9.22 µM), for the others: at the highest dose activation, actives largely listed as activators; further: % of control where 0% means no effect; nearly all actives have a fitted effect of over 60% in size
#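 Quantitative HTS used a cell-based reporter: Huh7 cells stably bearing the NPC1 promoter upstream of luciferase were treated with compounds for 24 h, and promoter activation was read as luminescence.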
# Rab9 prom act – activates the Rab9 promoter. Huh7 Rab9 promoter-luciferase reporter, luminescence, 24 h. Potency, µM (doses to about 9.22 µM), for inactives: top-dose activation, negative = inhibition, actives largely listed as activators. hit rate 2.8% among 320,000. AID 485297; further: % of control where 0% means no effect; nearly all actives have a fitted effect of over 60% in size
#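 Luminescence from Amplite-detected luciferase (10 minutes, ambient) reports Rab9 promoter activation. Before that, stable Rab9-luciferase Huh7 cells (1500/well, reduced-serum OP-MEM I plus 10% FBS) were exposed to compound for 24 hours at 37C.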
# FLuc counter – counter-screen for miR-21 project: firefly luciferase inhibitors or activators. P08659. purified FLuc, Km substrates, luminescence inhibition. Potency, µM (highest dose often 57.5 µM), without a hit: at the top dose activity change, negative = inhibition, usual class: inhibitors. hit rate 6.9% among 360,000;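 further: plate controls were vehicle for no effect and reference inhibitor for full effect; nearly all actives have a fitted effect of over 55% in size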
# Target sequence (P08659 whole entry, looked up): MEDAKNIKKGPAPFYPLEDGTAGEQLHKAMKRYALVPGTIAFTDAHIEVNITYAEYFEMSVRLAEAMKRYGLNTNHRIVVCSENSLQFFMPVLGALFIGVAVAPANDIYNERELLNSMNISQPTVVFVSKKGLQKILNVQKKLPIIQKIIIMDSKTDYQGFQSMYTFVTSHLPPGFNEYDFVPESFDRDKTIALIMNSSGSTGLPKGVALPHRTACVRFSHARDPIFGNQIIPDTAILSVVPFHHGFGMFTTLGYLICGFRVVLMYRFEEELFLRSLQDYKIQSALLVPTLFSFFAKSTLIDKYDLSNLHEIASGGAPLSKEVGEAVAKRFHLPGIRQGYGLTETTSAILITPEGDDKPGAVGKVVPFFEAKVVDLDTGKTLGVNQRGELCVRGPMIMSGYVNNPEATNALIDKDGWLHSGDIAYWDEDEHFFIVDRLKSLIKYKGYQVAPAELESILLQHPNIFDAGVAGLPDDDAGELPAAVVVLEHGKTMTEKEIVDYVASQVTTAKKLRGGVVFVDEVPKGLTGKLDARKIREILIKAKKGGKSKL
#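 Purified P. pyralis luciferase (10nM final) with 10uM D-luciferin and 10uM ATP (Km levels) in 50mM Tris acetate pH 7.5, 10mM Mg acetate, 0.01% Tween-20, 0.05% BSA; qHTS 6-point titration, ~60 µM downward; luminescence read.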
# ELG1 genotox – inducers of genotoxicity in HEK293T ELG1-luciferase cells; HEK293T ELG1-luciferase reporter, luminescence, 16 h; Potency, µM (highest dose often 46 µM), inactives show at the top dose activity change, positive = activation, hits mostly activators; hit rate 1.3% among 330,000; further: % of control where 0% means no effect; nearly all actives have a fitted effect of over 60% in size
#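 Reporter readout depends on ELG1 protein level, which increases with genetic stress. After 16 hr compound exposure at 37 °C, luciferase activity was quantified using ONE-Glo.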
# * = called active by the depositor; ? = inconclusive; / = no result given. A selection: hits, their analogues and other compounds. The true share with any hit is near 9.4%. The call rests on the fitted dose curve; in most records, active means well fitted curve in the direction sought with a large enough effect; inconclusive means small, poorly fitted or top-dose-only effect, or another doubt; inactive means no such curve, though single readings can be large; an effect the other way counts as inactive or inconclusive. Potency means the concentration at half of the fitted maximal effect.
SMILES,SMN2 splice up,ELG1 DNA repair,NPC1 promoter act,Rab9 prom act,FLuc counter,ELG1 genotox
Cc1cccc(NC(=O)c2ccc(C(=O)c3ccccc3)o2)c1,15.8µM*,?,27.2%,?,8.49µM*,?
COCCNC(=S)N/N=C(\C)c1ccccc1O,28.8%,?,24.9%,-0.1%,16.9µM*,4.7%
Cc1ccc(-c2cc(C(=O)Nc3ccc(S(=O)(=O)Nc4onc(C)c4C)cc3)[nH]n2)c(O)c1,/,0.0%,-4.2%,2.6%,?,2.2%
Cc1ccc(OCC(=O)OCCN2C(=O)c3ccccc3C2=O)cc1C,27.1%,-6.1%,-3.6%,1.2%,-1.7%,-3.6%
CCOC(=O)C1=C(O)/C(=C/c2cn(CC(=O)N3CCCC3)c3ccccc23)SC1=Nc1ccccc1,21.0%,4.11µM*,-3.6%,-0.4%,?,2.8%
COc1cc(OC)cc(C(=O)N[C@H](C(=O)Nc2nc(-c3cc(OC)ccc3OC)cs2)C(C)C)c1,20.8%,20.6µM*,-7.1%,-3.1%,-4.0%,-9.7%
Cc1c(C(=O)O)oc2ccc(S(=O)(=O)N3CC(C)CC(C)C3)cc12 (centres undefined),8.6%,9.1%,-0.9%,-1.9%,4.8%,-12.0%
CN(c1ccccc1)S(=O)(=O)c1cccc(NC(=O)c2ccncc2)c1,/,?,-5.1%,-13.7%,2.2%,-8.1%
Cc1ccc2nc3c(c(N)c2c1)CCN3C,/,-3.7%,-1.4%,-2.6%,-1.2%,-0.7%
Cc1ccc(NC(=O)c2c(C)oc3ccc(O)c(CN4CCCCCC4)c23)c(C)c1,-6.3%,/,/,/,3.4%,/
Cc1ccccc1NC(=O)c1sc2nc3c(c(-c4ccco4)c2c1N)CCC3,-23.2%,23.1µM*,-1.7%,0.7%,-9.9%,-2.1%
CC(C)(C)c1ccc(C(=O)N/N=C/c2ccccn2)cc1,/,?,21.8%,25.9%,9.53µM*,?
COc1ccc(-c2cnnc(N/N=C/c3ccc(OC)c(OC)c3)n2)cc1,/,?,5.8%,-0.3%,2.69µM*,-2.5%
c1ccc2sc(Nc3nc4cc5c(cc4s3)OCO5)nc2c1,3.16µM*,?,3.16µM*,1µM*,2.39µM*,5.17µM*
Cc1c(Cl)cccc1NC(=O)N1CCOc2ccccc21,/,/,/,/,1.1%,/
CCCCOC(=O)Nc1nc2ccc(OC)cc2s1,21.1%,?,25.2%,19.1%,?,?
CC(C)(C)c1ccc(C(=O)NNC(=S)NCC2CCCO2)cc1 (centres undefined),-27.7%,11.3%,-1.4%,-0.4%,-12.3%,0.5%
CCOCCn1c(CC)nc2ccccc21,/,-15.3%,-4.4%,-1.7%,-4.0%,1.5%
CCOc1ccccc1Nc1ncnc2c1cnn2-c1ccccc1,-5.7%,-14.4%,-0.6%,-0.2%,-13.3%,-4.9%
O=C1/C(=C/c2cccs2)N=C(c2cccs2)N1Nc1ccccc1,-6.6%,?,-3.0%,10.0%,23.9µM*,2.4%
Cc1nc2ccccc2n1CCc1nc2c3ccccc3nc(SCc3ccccc3F)n2n1,/,/,/,/,0.8%,/
CCc1cccc(NC(=O)CSc2ncc3c(n2)-c2cc(Cl)ccc2N(C)S3(=O)=O)c1,/,/,/,/,0.9%,/
Cc1ccc(COc2ccc3oc(-c4ccccc4)c(C(=O)O)c3c2)cc1,11.0%,/,/,/,10.7µM*,/
Cc1ccccc1-c1nc2cc(NC(=O)COc3ccc(F)cc3)ccc2o1,/,/,/,/,-0.7%,/
Cc1cccc(NC(=O)NC2CCCCCCC2)c1,/,?,1.58µM*,3.55µM*,10.7µM*,?
SMILES,SMN2 splice up,ELG1 DNA repair,NPC1 promoter act,Rab9 prom act,FLuc counter,ELG1 genotox
O=C(O)c1cc(-c2ccc(/C=N/Nc3ccc(Cl)cc3)o2)ccc1Cl,0.1%,11.4%,14.0%,2.6%,10.7µM*,0.2%
COc1cccc(CNC(=O)c2cc3c(s2)-c2c(C)cccc2OC3)c1,-28.8%,/,/,/,-10.9%,/
CN(CC(=O)Nc1ccc(F)cc1)C(=O)COC(=O)c1cccc(N(C)C)c1,/,?,2.24µM*,1.41µM*,?,?
CCOCCn1cnc2sc(C(=O)Nc3nc(C)c(C(=O)OCC)s3)c(C)c2c1=O,-11.6%,12.9%,-9.1%,1.9%,2.39µM*,12.0%
Cc1ccccc1C(=O)Nc1c(C)nc2ccccn2c1=O,/,/,/,/,-7.1%,/
COc1cccc(OC)c1C(=O)Nc1ccc(C)cc1C(=O)c1ccccc1,-29.9%,16.4µM*,0.8%,0.7%,1.9%,-5.6%

# High-throughput results (PubChem BioAssay)
